# Screening data deposited in PubChem by several laboratories.
# TMEM16A inh – blocks the mouse calcium-activated chloride channel TMEM16A; Q8BHY3; HEK293 TMEM16A/YFP iodide influx fluorescence, ionomycin; normalized B-score (activity score, 25-100; higher = stronger inhibition) at 10 µM; 310,000 compounds, 1.2% hits;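 active = ratio plate-corrected score three or more library SD toward inhibition, starting fluorescence score within five deviations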;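 also: score derived from kinetic fluorescence span divided by baseline fluorescence per well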
# NOD2-RIPK2 inh – inhibitors of human NOD2-RIPK2 interaction | O43353 | CHO BLA complementation NOD2-RIPK2, CCF4 ratio | inhibition, % at 4.98 µM | 360,000 compounds, 0.38% hits | AID 624267; in the data active = inhibition above about 21%;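 also: 0% = vehicle only and 100% = reference blocker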
# Target sequence (O43353 whole entry, looked up): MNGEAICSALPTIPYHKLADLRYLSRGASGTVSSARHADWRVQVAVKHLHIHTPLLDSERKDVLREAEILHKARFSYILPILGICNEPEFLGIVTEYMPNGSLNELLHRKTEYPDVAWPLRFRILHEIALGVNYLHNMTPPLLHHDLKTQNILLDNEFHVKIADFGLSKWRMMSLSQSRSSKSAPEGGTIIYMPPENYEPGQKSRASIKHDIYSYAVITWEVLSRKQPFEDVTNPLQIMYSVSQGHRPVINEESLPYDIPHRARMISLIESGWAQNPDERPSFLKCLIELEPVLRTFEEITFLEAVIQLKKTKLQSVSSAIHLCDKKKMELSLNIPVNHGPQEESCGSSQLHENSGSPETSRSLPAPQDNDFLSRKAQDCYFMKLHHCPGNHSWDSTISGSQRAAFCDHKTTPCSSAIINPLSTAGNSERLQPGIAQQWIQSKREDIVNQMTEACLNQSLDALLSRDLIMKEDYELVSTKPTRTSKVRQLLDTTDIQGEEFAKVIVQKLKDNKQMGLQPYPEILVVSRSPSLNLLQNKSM
# TLR4-MyD88 BLA – blocks binding of human TLR4 to MyD88; O00206+Q99836; HeLa CL3-4 TLR4/MyD88 BLA complementation, FRET ratio; inhibition, % at 8.4 µM; 200,000 compounds, 0.18% hits; in the data active = inhibition above about 25%;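 also: 0% = vehicle and 100% = reference inhibitor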
# HTR2A ag – activates the mouse 5-HT2A serotonin receptor | P35363 | CHO-K1 mHTR2A beta-arrestin complementation, luminescence; percent of 30 µM serotonin response | activation, % at 7.6 µM | 360,000 compounds, 0.66% hits;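 active = activation above a run cutoff, the mean activation of all tested compounds plus 3 SD, cut at about 14% in these data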;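 also: 0% = plate median of compound wells and 100% = 30 µM serotonin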
# TMEM16A act – activators or potentiators of mouse TMEM16A chloride channel. Q8BHY3. AID 623877. HEK293 TMEM16A/YFP-H148Q/I152L, iodide quench fluorescence; stronger effect = lower value. B-score at 10 µM. 340,000 compounds, 0.3% hits;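 active = fluorescence-ratio B-score plate-corrected deviation score at least 3 library SD below zero, with starting fluorescence score within 5 deviations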;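 also: channel opened by trigger with iodide after compound preincubation; score built on the fluorescence ratio of max minus min over baseline; more negative score means more quench and so TMEM16A activation or potentiation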
# TLR9-MyD88 inh – TLR9-MyD88 interaction inhibition | Q9NR96+Q99836 | CHO BLA complementation TLR9-MyD88, CCF4 FRET ratio | inhibition, % at 4.98 µM | 340,000 compounds, 0.21% hits;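 active = inhibition above the mean over all tested compounds plus 3 SD, cut at about 21% in these data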;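 also: 0% = DMSO only wells and 100% = clavulanate BLA inhibitor control wells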
# TMEM16A reconf – re-confirmation of mouse TMEM16A chloride channel inhibitors; shares compounds with TMEM16A inh; HEK293 TMEM16A/YFP-H148Q, iodide quench fluorescence; ionomycin added to raise cell calcium; inhibition, % at 10 µM; 2,300 compounds, 39% hits;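 active = mean duplicate percent inhibition, scaled so buffer wells are 0 and the reference blocker 100, over three buffer SD above buffer mean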
# HEK293 Ca mobil – counter-screen for TMEM16A inhibitors: effect on calcium mobilization; shares compounds with TMEM16A inh; TMEM16A/YFP HEK293, Fluo4 calcium mobilization; calcium response (% of ionomycin), % at 10 µM; 2,300 compounds, 2% hits;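 active = duplicate-averaged calcium signal over 20% of the ionomycin maximum, relative to buffer baseline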;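 also: each well's signal is peak minus trough fluorescence divided by its pre-addition baseline; 0% = buffer wells and 100% = ionomycin wells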
# YFP-HEK293 quench – counter-screen for TMEM16A inhibitors: effect in parental YFP-HEK293 cells | shares compounds with TMEM16A inh | iodide YFP quench, ionomycin | YFP ratio F(max-min)/F0 at 10 µM | 2,300 tested, under 10 active;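 active = yellow fluorescent protein signal ratio exceeding the buffer control mean by over 5 SD of those controls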;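 also: ratio is mean of duplicate wells from kinetic YFP trace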
# ClC-1 inh – rat ClC-1 inhibition, TMEM16A specificity screen; 2,300 tested, under 10 active; CHO ClC-1-YFP, iodide influx fluorescence quench; iodide control reads 0, buffer control 100; ratio percent, % at 10 µM; shares compounds with TMEM16A inh;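 active = duplicate-mean ratio percent above the mean of iodide-only control wells, which defines zero, plus 5 of their SD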;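 also: higher percent means stronger block of ClC-1 iodide influx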
# * marks the source's active call; other numbers are inactive results; i = inactive; x = no result given. Only some compounds are listed: those with a hit (about 2.4% of all), similar ones and a draw of the others.
SMILES,TMEM16A inh,NOD2-RIPK2 inh,TLR4-MyD88 BLA,HTR2A ag,TMEM16A act,TLR9-MyD88 inh,TMEM16A reconf,HEK293 Ca mobil,YFP-HEK293 quench,ClC-1 inh
CC(C)(C)c1ccc(-c2n[nH]c(=S)n2Cc2ccccc2)cc1,i,-1.2,x,6.5,i,7.7,x,x,x,x
COc1ccc(NS(=O)(=O)c2ccc(NC(=O)c3ccc(CN4CCOCC4)cc3)cc2)cc1,i,-12.9,7.5,5.3,i,-4.4,x,x,x,x
COc1ccc2[nH]cc(CCNS(=O)(=O)c3ccc(F)cc3)c2c1,25*,-7.6,3.7,-1.8,i,-20.2,i,i,-1.02,-8.5
CCCCOC(=O)c1ccc(NC(=O)c2ccccc2OC)cc1,100*,0.8,-15.3,-5.5,i,-7.6,35.5%*,i,-1.06,-7.5
COCCCNc1nc2ccccc2nc1NS(=O)(=O)c1ccc(Cl)cc1,i,-6.4,x,-8.0,i,-8.8,x,x,x,x
Cc1ccc(S(=O)(=O)/N=C(/c2ccc(F)cc2)N2CCOCC2)cc1,i,0.0,x,7.3,i,1.2,x,x,x,x
CC(=O)NC(c1ccccc1)c1cccnc1 (configuration not stated),25*,4.9,-10.7,2.6,i,-2.9,i,i,-1.14,-7.5
COC(=O)c1ccc(NS(=O)(=O)NC(=O)c2c[nH]c3ccccc23)cc1,i,-2.6,x,-2.3,i,-6.4,x,x,x,x
CN(C)c1ccc(N=Nc2ccccc2C(=O)OCC(=O)NCC2CCCCC2)cc1,100*,-3.4,-6.2,-7.8,i,-0.3,i,i,-0.858,-12.5
Cc1ccc(/C(N)=N/OC(=O)/C=C/c2ccccc2)cc1,i,-11.1,-0.2,-5.6,i,-0.1,x,x,x,x
NNC(=O)c1sccc1OCc1ccc(F)cc1,i,0.7,3.9,-3.6,i,4.0,x,x,x,x
CC(C(=O)NC1CCCc2ccccc21)N1CCN(Cc2ccc3c(c2)OCO3)CC1 (configuration not stated),25*,1.5,-5.5,-0.1,i,-12.4,i,i,-0.948,-3.5
COc1c(C(CC(C)C)OC(C)=O)ccc2c1C(=O)OCc1cc(C)cc(O)c1O2 (configuration not stated),100*,6.8,x,5.0,i,11.9,23.5%*,i,-1.06,-14.5
CCOc1ccc(NC(=O)CCN2CCN(S(=O)(=O)c3ccc(Cl)cc3)CC2)cc1,i,4.8,-3.3,-8.3,i,-8.2,x,x,x,x
COc1cc(/C=C(\C#N)c2nc3ccccc3[nH]2)ccc1OC(=O)c1ccco1,i,-2.8,-9.2,-0.9,i,6.5,x,x,x,x
COCCNC(=O)c1c(NC(=O)c2nc(SC)ncc2Cl)sc2c1CCCC2,i,-3.6,5.0,3.2,i,0.2,23.5%*,i,-0.777,6.0
O=C(NCCN1CCOCC1)Nc1ccccc1,i,1.3,-6.7,4.8,i,-5.3,x,x,x,x
Fc1ccc(CSc2nc3ccccc3[nH]2)c2ccccc12,100*,-7.7,7.8,-3.6,i,10.9,32.5%*,i,-0.848,-5.0
COCCCN1C(=O)C(CC(=O)NCCc2ccccn2)CC(C(=O)N(C(C)C)C(C)C)=C1C (configuration not stated),x,0.5,x,3.0,x,x,x,x,x,x
CCS(=O)(=O)NCc1cn2c(C)csc2n1,i,-15.6,-2.0,2.1,i,-2.1,x,x,x,x
